# Bioassay records: PubChem, National Center for Advancing Translational Sciences (NCATS)
# In the library only some 19% were active in any assay of this set; here they are far more common.
# MCF10A rerep: DNA re-replication induction in MCF 10a cells. MCF 10A DNA re-replication, Hoechst nuclear intensity, 48 h. Potency, µM (doses to about 46.1 µM), for the others: top-dose activity, positive = re-replication, actives largely listed as activators. actives 2.9% (n = 350,000); also: potency is read from the fitted curve at half-maximal effect; % of control where 0% means no effect; nearly all actives have a fitted effect of over 50% in size
# SW480 rerep: DNA re-replication induction in SW480 cells; SW480 DNA re-replication, Hoechst DNA content imaging, 48 h; actives 1.8% (n = 340,000); Potency, µM (titrated, usually from 46.1 µM), without a hit: at the highest dose re-replication activation, hits mostly activators; also: potency is read from the fitted curve at half-maximal effect; % of control where 0% means no effect; nearly all actives have a fitted effect of over 55% in size
#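 Cells (250 per well) received 23 nL compound or DMSO by pin tool and were kept 48 hr at 37 C, 5% CO2. Nuclei were then stained with Hoechst for 40 min and scanned for DNA content.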
# DT40 TDP1 no CPT: qHTS for Inhibitors of human tyrosyl-DNA phosphodiesterase 1 (TDP1): qHTS in cells in absence of CPT. Potency, µM (titrated, usually from 46.2 µM), for the others: at the highest dose activity change, negative = growth inhibition, hits mostly inhibitors. AID 686978, 2013. DT40 Tdp1-/- hTDP1 cells, no CPT, ATP luminescence, 48 h. actives 15% (n = 420,000); also: potency is read from the fitted curve at half-maximal effect; % is scaled to controls: 0 for no effect and ±100 for the full control effect; nearly all actives have a fitted effect of over 55% in size
#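 Compound effects on proliferation are scored in DT40 Tdp1-/-;hTDP1 cells in the absence of CPT. ATP levels (CellTiter-Glo luminescence) are recorded after a ≥48 hr, 37 °C incubation.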
# IL1B secr inh: inflammasome signaling inhibition, IL-1 beta readout | THP-1 LPS/ATP IL-1B secretion, AlphaLISA, 16 h; stronger effect = lower value | activity change, % at 57.5 µM | actives 4.7% (n = 360,000); in the data active = activity change below about -50%; inconclusive = mostly about -30% to -49%; also: % is scaled to controls: 0 for no effect and ±100 for the full control effect
#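 THP-1 cells pretreated 1 hr with compounds (up to 57.5 uM final), then stimulated with LPS (250 ng/mL final) plus ATP (1.25 mM final); secreted IL-1B measured by AlphaLISA after 16 hr, decreased signal indicating inhibition.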
# Chronic BCR inh: inhibitors of chronic active B-cell receptor signaling; Potency, µM (doses to about 46.1 µM), for inactives: at the highest dose activity change, negative = inhibition, most hits filed as inhibitors; actives 0.05% (n = 340,000); ABC-DLBCL IkBa-CBG/CBR reporter, luminescence ratio, 4 h; active = well fitted inhibition curve with a large enough effect in the signal ratio, with a control signal flat, not every such curve was filed as active; inconclusive = small, poorly fitted or top-dose-only effect, or effect the other way, or a change in a side signal; the % refers to the signal ratio;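 also: potency is read from the fitted curve at half-maximal effect; plate controls were basal doxycycline-induced cells for no effect and cells given 10 µM MG132 for full effect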
#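 TMD8 ABC-DLBCL cells carrying doxycycline-inducible green luciferase fused to IkappaBalpha plus unfused red luciferase were exposed to compounds (up to 46 uM) for 4 hrs at 37C. Activity came from the overlap-corrected green/red luminescence ratio.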
# DT40 TDP1 CPT: DT40-hTDP1 cell growth loss with CPT. actives 12% (n = 420,000). chicken DT40 Tdp1-/-;hTDP1 cells + 20 nM CPT, ATP luminescence, 48 h. Potency, µM (doses to about 46.2 µM), for the others: at the top dose activity change, negative = growth inhibition, most hits filed as inhibitors; also: potency is read from the fitted curve at half-maximal effect; % is scaled to controls: 0 for no effect and ±100 for the full control effect; nearly all actives have a fitted effect of over 55% in size
#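 Chicken DT40 Tdp1-/- cells complemented with human TDP1, 400 cells/well, exposed to compounds plus 20 nM camptothecin for at least 48 h at 37 C; viability read as ATP content by CellTiter-Glo luminescence.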
# The depositor's hits bear a star; ? = inconclusive; · = no result shown; [ ] = dose if it differs, or a comment. Unless noted, calls follow the shape of the dose curve; as a rule, active = well fitted curve in the direction sought with a large enough effect; inconclusive = small, poorly fitted or top-dose-only effect, or another doubt; inactive = no such curve, though single readings can be large; an effect the other way counts as inactive or inconclusive.
SMILES,MCF10A rerep,SW480 rerep,DT40 TDP1 no CPT,IL1B secr inh,Chronic BCR inh,DT40 TDP1 CPT
Nc1nc(N)c(Br)c(Nc2ccc(Cl)c(Cl)c2)n1,?,2%,?,28,·,?
Cc1cc(Br)ccc1NC(=O)CN(C)C(=O)c1cc([N+](=O)[O-])ccc1N1CCOCC1,1%,6%,?,-59*,0%,-24%
C=CC(=O)NCCCc1cc(C(C)(C)C)c(O)c(C(C)(C)C)c1,4%,-1%,?,0,-11%,?
CCS(=O)(=O)c1ncc(CO)n1CCc1ccccc1,-2%,1%,15%,10,1%,6%
CC(C(=O)N1c2ccccc2Sc2ccccc21)n1nnc(-c2cccs2)n1 (configuration not stated),0%,-1%,-1%,8,8%,-9%
NC(CO)c1csc(NC(=O)Nc2cccc(Cl)c2)n1 (configuration not stated),·,·,-14%,0,·,-7%
O=C(NCc1ccccc1)c1cc(C2CCCCN2S(=O)(=O)c2ccccc2)on1 (configuration not stated),·,·,26µM*,27,·,?
CCC(/C=C1\Sc2ccc(OC)cc2N1CC)=C\c1sc2ccc(OC)cc2[n+]1CCCS(=O)(=O)[O-],-7%,-3%,1.8µM*,?,?,3.3µM*
Cc1nc(-c2ccc(C)c(S(=O)(=O)N3CCC(C(=O)NCc4ccc(F)cc4)CC3)c2)no1,·,·,5.2µM*,·,-7%,2.6µM*
CSc1cccc(NC(=O)CN2C(=O)c3ccccc3S2(=O)=O)c1,11%,-3%,-13%,8,4%,-11%
Nc1ccn([C@@H]2O[C@H](C(=O)NCc3ccc4c(c3)OCO4)[C@@H](O)[C@H]2O)c(=O)n1,·,·,-13%,-18,·,2%
Cc1cc(Cl)cc(C)c1OCCOCCNCc1ccccc1,14%,16%,?,?,-6%,23µM*
CC1CCN(CC(=O)Nc2cccc(C(=O)Nc3cccc(C(F)(F)F)c3)c2)CC1,?,?,16µM*,-75*,-5%,?
COc1ccc(N=C2C(=Nc3ccc(OC)cc3)N(c3ccccc3)C(=S)N2C(=O)c2ccc(Cl)cc2)cc1,-3%,-14%,?,-9,?,-21%
Cc1nnc(N2CCC(C(=O)NC(C)C)CC2)c2nn(-c3ccc(Cl)cc3)c(C)c12,·,·,17%,·,·,8%
CCNc1ncc2nc(-c3ccc(Cl)cc3)c(=O)n(CCC#N)c2n1,·,·,0%,·,·,2%
Cc1onc(-c2ccccc2)c1C(=O)Nc1nnc(C(C)C)s1,-1%,-18%,13%,22,-5%,4%
COc1ccccc1N=c1oc2cc(O)ccc2cc1C(=O)NCC1CCCO1 (configuration not stated),7%,13%,?,-1,?,?
Cc1ccc2[nH]c(=O)c(CN(Cc3ccc4c(c3)OCO4)Cc3nnnn3C3CCCC3)cc2c1,?,?,?,-56*,·,?
Cc1ccc(OCC(=O)N(Cc2ccco2)C2CCS(=O)(=O)C2)cc1 (configuration not stated),0%,-5%,9%,-6,-15%,-5%
CC(=O)OC1C[C@]2(C)[C@@H](CC(O)C3[C@]4(C)CCC(O)C(C)[C@@H]4CC[C@]32C)/C1=C(/CCC=C(C)C)C(=O)O (some centres not stated),·,·,3%,·,·,10%
COc1cccc(Nc2nc(-c3sc(NC(=O)c4ccccc4)nc3C)cs2)c1,?,4%[9.22 µM],21µM*,-5,?,18µM*
